Screening results (PubChem BioAssay)
PrPC TRFRET: cell surface PrPC inhibition, primary TR-FRET screen. P04156. TR-FRET read-out. inhibition, % at 13.8 µM. 0.43% of 370,000 active; in the data active means inhibition above about 24%; further: 0% = median of the test wells and 100% = reference compound wells
BJeLR lethal: BJeLR cell viability loss | 0.17% of 300,000 active | BJeLR (HRASV12) viability, CellTiter-Glo ATP luminescence, 48 h | AID 1554 | inhibition, % (test concentration not listed); in the data active means inhibition above about 50%; inconclusive means no clear call, values can overlap the other calls
PfHsp40 rescue: restores yeast growth despite PfHsp40 toxicity | S. cerevisiae expressing PfHsp40, growth rescue, ATP luminescence | growth rescue, % at 12.5 µM | 0.68% of 340,000 active; in the data active means growth rescue above about 28%, passing the limit was not always enough; inconclusive means no clear call, values can overlap the other calls;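 further: yeast W303a lacking pdr1 and pdr3 grown in galactose medium; growth measured after three days at 30 °C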
Yp Topo-I inh: inhibitors of Yersinia pestis topoisomerase I. Y. pestis Topo-I cleavage product accumulation, plate reader. activity, % at 10 µM. 0.064% of 360,000 active. AID 504884; in the data active means activity above about 50%, passing the limit was not always enough; inconclusive means no clear call, values can overlap the other calls
CCHF vOTU inh: blocks the CCHF virus ovarian tumor domain protease; CCHFV vOTU protease, Pep-AMC fluorescence; inhibition, % at 11.5 µM; 0.55% of 370,000 active; AID 651958; in the data active means inhibition above about 30%; further: 0% = vehicle wells with enzyme and 100% = no enzyme wells
PrP UTR inh: suppresses PrP 5' UTR mRNA reporter expression; cell-based PrP 5' UTR mRNA reporter, plate reader; inhibition, % (no concentration beside the values); 0.35% of 340,000 active; in the data active means inhibition above about 52%; further: 0 = median of the neutral control wells
PrPC TRFRET cf: confirmation of inhibitors of cell surface human prion protein; inhibition, % at 13.8 µM; cell surface PrPC level, TR-FRET; AID 743200; 65% of 1,500 active; shares compounds with PrPC TRFRET; in the data active means inhibition above about 25%
LD9 tox: LD9 cell cytotoxicity, PrPc inhibitor counter-screen. shares compounds with PrPC TRFRET. LD9 cells cytotoxicity, luminescence viability. inhibition, % at 13.8 µM. 29% of 1,500 active; in the data active means inhibition above about 9.5%
* marks the source's active call; other numbers are inactive results. The list is not random: actives were taken first. Their share in the collection is about 2%.

CC1OC(Nc2ccc(N=Nc3ccccc3)cc2)C(O)C(O)C1O (stereo not given) was read as PrPC TRFRET -16, BJeLR lethal 1, PfHsp40 rescue 7, Yp Topo-I inh -1, CCHF vOTU inh 16 and PrP UTR inh -50.
Screening CCOC(=O)c1csc(NC(=O)c2ccc(OCC)cc2)n1 returned PrPC TRFRET 30*, BJeLR lethal 3, PfHsp40 rescue 0, Yp Topo-I inh -5, CCHF vOTU inh 4, PrP UTR inh -7, PrPC TRFRET cf 20 and LD9 tox -1.
For C=CCN1[C@@H](CC(C)C)COc2cc(N3CCSCC3)ccc2S1(=O)=O the results were PrPC TRFRET -5 and CCHF vOTU inh 11.
For CC(=O)Oc1ccc2occ(C(=O)c3cccs3)c2c1 the results were PrPC TRFRET -1, BJeLR lethal -7, PfHsp40 rescue 14, Yp Topo-I inh -2, CCHF vOTU inh 5 and PrP UTR inh -81.
CCCc1nc(SCC(=O)NC2CCCC2)c2ccccc2n1 was read as PrPC TRFRET 34*, BJeLR lethal 4, PfHsp40 rescue -1, Yp Topo-I inh 1, CCHF vOTU inh 10, PrP UTR inh -29, PrPC TRFRET cf 43* and LD9 tox -12.
O=C(Nc1ccc2c(c1)OCO2)c1cc(C2CCCN(C(=O)CCc3ccccc3)C2)on1 (stereo not given) was read as PrPC TRFRET 38*, Yp Topo-I inh 19, CCHF vOTU inh 12, PrPC TRFRET cf 25* and LD9 tox -1.
`COC(=O)[C@]12C[C@H](CC(=O)N3CCCCC3)C(=O)N(Cc3ccco3)C1=C[C@H](C1CCCC1)O[C@@H]2C` gave PrPC TRFRET 7 and CCHF vOTU inh 5.
For Cc1ccc(NC(=O)C2COc3ccccc3O2)cc1 (stereo not given) the results were PrPC TRFRET 3, BJeLR lethal -9, PfHsp40 rescue 2, Yp Topo-I inh 2, CCHF vOTU inh 3 and PrP UTR inh -82.
Screening O=C(Nc1ccc(N2CCN(C(=O)c3ccccc3)CC2)c(Cl)c1)c1ccc(Br)o1 returned PrPC TRFRET 33*, BJeLR lethal 10, PfHsp40 rescue 5, Yp Topo-I inh -5, CCHF vOTU inh -14, PrP UTR inh -11, PrPC TRFRET cf 41* and LD9 tox 24*.
For COP(=O)(O)CCOCCC(CC(C)C)NC(=O)OCc1ccccc1 (stereo not given) the results were PrPC TRFRET -10 and CCHF vOTU inh 2.
CN(C)S(=O)(=O)c1ccc(N2CCCC2)c(C(=O)Nc2ccccc2)c1 was read as PrPC TRFRET 42*, BJeLR lethal -3, PfHsp40 rescue 0, Yp Topo-I inh -13, CCHF vOTU inh -4, PrP UTR inh -23, PrPC TRFRET cf 41* and LD9 tox -10.
For CCN1C(=O)/C(=C/C=C2/SCCN2C)SC1=S the results were PrPC TRFRET -20, BJeLR lethal 11, PfHsp40 rescue 0, Yp Topo-I inh -10, CCHF vOTU inh 9 and PrP UTR inh -15.
O=C(Nc1nccs1)c1ccc(COc2ccc(F)cc2)o1 was read as PrPC TRFRET 10, BJeLR lethal 5, PfHsp40 rescue -1, Yp Topo-I inh 4 and CCHF vOTU inh 3.
CC(C)(C)OC(=O)N1CCC(N[C@@H](Cc2ccccc2)C(=O)NCCc2c[nH]c3ccccc23)(C(=O)NC2CCCCC2)CC1 was read as PrPC TRFRET 27*, PrPC TRFRET cf 12 and LD9 tox -4.
Screening O=C(O)c1nc2ccccc2nc1C(=O)O returned PrPC TRFRET 0, BJeLR lethal 1, PfHsp40 rescue 0, Yp Topo-I inh 1, CCHF vOTU inh 1 and PrP UTR inh -46.
COc1cnc(-c2ccccn2)nc1N(C)C was read as PrPC TRFRET 26*, BJeLR lethal -8, PfHsp40 rescue 0, Yp Topo-I inh -11, CCHF vOTU inh -6, PrP UTR inh -42, PrPC TRFRET cf 27* and LD9 tox 1.
For CCN(c1ccccc1)S(=O)(=O)c1ccc(NC(=O)c2nc(S(C)(=O)=O)ncc2Cl)cc1 the results were BJeLR lethal 7, PfHsp40 rescue 1, Yp Topo-I inh -2 and PrP UTR inh 12.
Screening Cc1cccc2cc(C(c3nnnn3Cc3ccccc3)N3CCN(c4ccccc4)CC3)c(=O)[nH]c12 (stereo not given) returned PrPC TRFRET 59*, BJeLR lethal 5, PfHsp40 rescue 2, Yp Topo-I inh 15, CCHF vOTU inh 7, PrP UTR inh -10, PrPC TRFRET cf 3 and LD9 tox -2.
Screening O=C(Nc1ccc2nc3n(c(=O)c2c1)CCCCC3)c1c(F)ccc([N+](=O)[O-])c1F returned PrPC TRFRET 26*, BJeLR lethal 75*, PfHsp40 rescue 1, Yp Topo-I inh 5, CCHF vOTU inh 8, PrP UTR inh -11, PrPC TRFRET cf 28* and LD9 tox 96*.
Cc1nnc(NC(=O)c2cc(S(=O)(=O)N(C)C)ccc2N2CCCC2)s1 was read as PrPC TRFRET 25*, PfHsp40 rescue -1, Yp Topo-I inh 10, CCHF vOTU inh -1, PrP UTR inh -16, PrPC TRFRET cf 24 and LD9 tox -4.
O=C(CCc1ccccc1)Nc1cccc(NC(=O)CCc2ccccc2)c1 was read as PrPC TRFRET 25*, BJeLR lethal -10, PfHsp40 rescue 0, Yp Topo-I inh 10, CCHF vOTU inh -4, PrPC TRFRET cf 11 and LD9 tox -4.
COC(=O)[C@]12C[C@H](CC(=O)NCCC(C)C)C(=O)N(CCC3=CCCCC3)C1=C[C@H](C1CCCC1)O[C@@H]2C was read as PrPC TRFRET -2 and CCHF vOTU inh 22.
CCN(CC)c1ccc(C=Nc2cccc(S(=O)(=O)N3CCOCC3)c2)c(O)c1 was read as PrPC TRFRET -8, PfHsp40 rescue 0, Yp Topo-I inh 4, CCHF vOTU inh 15 and PrP UTR inh -5.
`O=C(N/N=C/c1ccc([N+](=O)[O-])o1)c1cn(-c2ccccc2)nc1-c1ccc(Cl)cc1` gave PrPC TRFRET -1, BJeLR lethal 6, PfHsp40 rescue 0, Yp Topo-I inh -3, CCHF vOTU inh -4 and PrP UTR inh -12.
COc1ccc(-c2nnc(SCC(=O)NN=Cc3c(O)ccc4ccccc34)n2-c2ccc(OC)cc2)cc1 was read as PrPC TRFRET 8 and CCHF vOTU inh 9.
For CCOC(=O)c1sc(Nc2nc3c(OC)cccc3s2)cc1C the results were PrPC TRFRET 40*, BJeLR lethal -11, PfHsp40 rescue 1, Yp Topo-I inh -11, CCHF vOTU inh 16, PrP UTR inh -17, PrPC TRFRET cf 48* and LD9 tox -7.
